Screening results deposited in PubChem by Center for Chemical Genomics, University of Michigan.
The entries come from a sample that favours hits as a whole.
Dicer inh – human Dicer pre-microRNA cleavage inhibition; z-score at 25 µM; AID 1347074; 47,000 compounds, 6% hits; cat-ELCCA pre-miR-21 Dicer processing, chemiluminescence; active compounds read high; in the data active = z-score above about 3, passing the limit was not always enough;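 note: plate controls were vehicle for no effect and no enzyme for full effect; higher signal means more uncleaved substrate so more Dicer inhibition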
Target sequence (Q9UPY3 whole entry, looked up): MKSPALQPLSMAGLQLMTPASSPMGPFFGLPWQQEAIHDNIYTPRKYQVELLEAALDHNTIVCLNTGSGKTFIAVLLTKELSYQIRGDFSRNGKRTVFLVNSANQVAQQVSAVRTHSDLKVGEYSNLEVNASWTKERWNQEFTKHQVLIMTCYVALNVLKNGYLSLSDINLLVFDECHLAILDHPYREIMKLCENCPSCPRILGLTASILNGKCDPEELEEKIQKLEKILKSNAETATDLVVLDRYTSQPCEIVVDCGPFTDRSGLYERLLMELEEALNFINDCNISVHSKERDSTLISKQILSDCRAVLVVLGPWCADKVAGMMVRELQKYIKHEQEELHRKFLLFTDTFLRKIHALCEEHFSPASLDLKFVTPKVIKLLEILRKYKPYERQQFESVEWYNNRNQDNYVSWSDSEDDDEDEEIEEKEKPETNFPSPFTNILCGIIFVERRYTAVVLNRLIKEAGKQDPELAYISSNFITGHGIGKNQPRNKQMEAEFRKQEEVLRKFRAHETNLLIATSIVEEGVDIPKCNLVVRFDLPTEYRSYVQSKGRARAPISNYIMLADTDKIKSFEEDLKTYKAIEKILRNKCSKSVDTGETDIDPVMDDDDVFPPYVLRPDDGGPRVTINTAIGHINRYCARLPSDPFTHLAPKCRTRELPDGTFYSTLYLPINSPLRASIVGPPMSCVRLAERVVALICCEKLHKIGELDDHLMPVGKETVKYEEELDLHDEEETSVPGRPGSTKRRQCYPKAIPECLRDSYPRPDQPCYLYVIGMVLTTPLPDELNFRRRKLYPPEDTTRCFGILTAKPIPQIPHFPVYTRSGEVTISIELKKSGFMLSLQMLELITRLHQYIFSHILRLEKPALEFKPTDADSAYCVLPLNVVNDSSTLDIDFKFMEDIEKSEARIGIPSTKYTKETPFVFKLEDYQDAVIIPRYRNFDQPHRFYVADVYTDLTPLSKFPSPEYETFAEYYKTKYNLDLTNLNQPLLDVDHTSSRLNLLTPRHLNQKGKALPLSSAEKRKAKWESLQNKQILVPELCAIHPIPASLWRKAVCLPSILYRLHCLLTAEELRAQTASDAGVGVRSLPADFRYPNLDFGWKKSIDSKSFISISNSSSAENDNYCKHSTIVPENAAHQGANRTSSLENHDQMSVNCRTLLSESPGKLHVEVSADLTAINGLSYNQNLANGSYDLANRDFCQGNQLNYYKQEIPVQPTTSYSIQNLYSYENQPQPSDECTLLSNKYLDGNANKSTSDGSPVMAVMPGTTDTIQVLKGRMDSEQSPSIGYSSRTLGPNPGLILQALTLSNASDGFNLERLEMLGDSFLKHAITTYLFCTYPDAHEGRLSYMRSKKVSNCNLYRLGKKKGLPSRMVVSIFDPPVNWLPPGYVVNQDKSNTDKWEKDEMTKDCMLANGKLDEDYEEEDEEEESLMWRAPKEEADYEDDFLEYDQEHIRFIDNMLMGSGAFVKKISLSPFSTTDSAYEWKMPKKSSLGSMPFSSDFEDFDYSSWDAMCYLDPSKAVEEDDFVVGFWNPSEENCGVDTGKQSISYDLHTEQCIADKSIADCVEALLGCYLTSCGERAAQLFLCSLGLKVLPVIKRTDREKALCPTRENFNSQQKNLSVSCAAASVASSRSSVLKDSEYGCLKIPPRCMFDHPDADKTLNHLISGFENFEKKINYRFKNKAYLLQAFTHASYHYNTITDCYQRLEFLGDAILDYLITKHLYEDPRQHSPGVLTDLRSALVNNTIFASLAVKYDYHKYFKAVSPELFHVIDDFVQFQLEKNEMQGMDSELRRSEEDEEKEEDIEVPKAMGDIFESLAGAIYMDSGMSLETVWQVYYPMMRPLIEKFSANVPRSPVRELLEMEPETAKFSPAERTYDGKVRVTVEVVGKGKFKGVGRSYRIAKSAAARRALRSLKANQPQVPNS
The depositor's hits bear a star.

SMILES | Dicer inh
Cc1ccc(-c2nnc(-c3cccs3)o2)cc1 | 2.9
O=c1c(-c2cccc3ccccc23)c(C(F)(F)F)oc2cc(O)ccc12 | -0.11
CCCOC(=O)Cn1nnc2sc3c(c2c1=O)CCCC3 | 1.9
CCOC(=O)COc1nc(-c2ccccc2)cc(-c2ccccc2)c1C#N | 0.94
O=C1c2cccc3c(Sc4ccccc4)ccc(c23)C(=O)N1CCc1ccccn1 | 0.73
COc1ccc(NC(=O)N2c3ccccc3Sc3ccccc32)c(OC)c1 | 1.1
Cc1nonc1NC(=O)Nc1ccncc1 | 44
CC1=C(C(=O)Nc2ccc(Br)cn2)C(c2ccc3c(c2)OCO3)C2=C(CCCC2=O)N1 (stereo unspecified) | 0.87
Cc1ccc(-c2nc3cc(N)ccc3o2)cc1N | 0.6
Cc1cc(C)c2oc(-c3ccc(C)c(N)c3)nc2c1 | 3.2*
O=C(OCc1ccc(Cl)cc1)c1cnc(Sc2ccc(Cl)cc2)nc1C(F)(F)F | -4
Cn1c(=O)c2c(ncn2CC(=O)Nc2ccc3c(c2)OCCO3)n(C)c1=O | 0.53
COc1cc(C(=O)N(CCC#N)C2CC(C)CC(C)(C)C2)cc(OC)c1OC (stereo unspecified) | -0.67
Clc1ccc(-c2nc3c4ccccc4ccn3c2CN2CCOCC2)cc1 | -0.48
COc1ccc(Cc2c(O)nc(N)[nH]c2=O)cc1 | -0.85
CC12CN3CC(C)(CN(C1)C3c1ccc(O)cc1O)C2 (stereo unspecified) | 2.6
O=S(=O)(Nc1ccc2c(c1)OCO2)c1ccc(Cl)cc1 | -0.39
CC(C)(C)c1ccc(C2Nc3cccc4cccc(c34)N2)cc1 | 5*
Cc1ncc(-c2nnnn2-c2ccccc2)c(C(F)(F)F)n1 | 0.53
OCCSc1nc2ccccc2n1CCOc1ccccc1 | 3.9*
COc1ccc(OCCNC(=O)NS(=O)(=O)c2ccc(C)cc2)cc1 | -0.63
Cc1cc(C)c2c3c(sc2n1)C(=O)N(c1cccc(C(F)(F)F)c1)CC(=O)N3 | 2.8
CCCCC(=O)N(c1ccc2oc(=O)sc2c1)S(=O)(=O)c1ccccc1 | -0.63
Nc1c(-c2nnnn2-c2ccc(F)cc2)cnc2ccccc12 | 2.1
COC(=O)c1c(C)nc2n(CCN3CCCCC3)c3ccccc3n12 | 1.1
SMILES | Dicer inh
Cc1cc(S(=O)(=O)Oc2c(Cl)cccc2Cl)cc(C)c1F | -0.24
O=C(CSc1nn2cnnc2s1)N(C1CCCCC1)C1CCCCC1 | 2
CCOC(=O)CSc1nc2c(c(=O)[nH]1)C1(CCCCC1)Cc1ccccc1-2 | -0.76
O=[N+]([O-])c1ccc(-n2nccc2C(F)(F)F)cc1 | -0.51
CN1C(=O)COc2ccc(-c3ccnc4cc(-c5ccc(Cl)cc5)nn34)cc21 | -1.7
O=C(CSc1n[nH]c(C(F)(F)F)n1)c1ccc2ccccc2c1 | -0.23
CSc1nnc2c(n1)OC(c1ccccc1C)N(C(C)=O)c1ccccc1-2 (stereo unspecified) | 0.57
CSCCC(NC(=O)c1ccc(C(F)(F)F)cc1)C(=O)NN (stereo unspecified) | -0.55
COc1cccc(NC(=O)Nc2ccc(Oc3c(Cl)cccc3Cl)nc2)c1 | -0.35
C=CCOc1c(Cl)cc(C2C(C#N)=C(N)Oc3cc(O)ccc32)cc1OC (stereo unspecified) | -0.24
O=C(CSc1nc(-c2cccs2)cc(C(F)(F)F)n1)NCc1ccco1 | 0.51
CCc1ccc(-c2nc3cc(NS(=O)(=O)c4ccccc4)ccc3o2)cc1 | 2
CC(C)c1ccc(C2/C(=C(\O)c3ccccc3)C(=O)C(=O)N2CCCN(C)C)cc1 (stereo unspecified) | 0.49
Nc1ccc2nc(COc3ccc(Cl)cc3)[nH]c2c1 | -0.34
N#CCCN(CC1CCCO1)C(=S)Nc1cc(C(F)(F)F)cc(C(F)(F)F)c1 (stereo unspecified) | -1.8
Nc1nc(Nc2ccccc2)sc1C(=O)c1ccc(F)cc1 | 1.7
CC(=O)CSC(=Nc1ccc(Cl)cc1)NC(=O)c1c(F)cccc1Cl | 1.9
CC1CCN(C(=O)C(C(=O)c2ccc(Br)cc2)n2ccccc2=O)CC1 (stereo unspecified) | -0.31
Cc1c(N2C(=O)c3cccc4cccc(c34)C2=O)c(=O)n(-c2ccccc2)n1C | 4.4*
O=C(NCc1ccc(F)cc1)c1cnn2c1NC(c1cccs1)CC2C(F)(F)F (stereo unspecified) | 2.2
C=CCN(c1nc(C)c(Br)c(OC)n1)S(=O)(=O)c1ccc(C)cc1 | 3.6*
N#Cc1c(OCC(F)(F)F)ccc(Sc2ncccc2C(F)(F)F)c1OCC(F)(F)F | -0.07
COc1cc2c(cc1OC)C(C)N(S(=O)(=O)c1sc3ccc(Cl)cc3c1C)CC2 (stereo unspecified) | -0.62
COC(=O)c1c(C)sc2c(C(F)(F)F)cc(OC)nc12 | -0.67
NC(=O)CSc1nc2ccccc2c(=O)[nH]1 | -0.39
SMILES | Dicer inh
C(#Cc1ccccc1)CNCCc1c[nH]c2ccccc12 | 4.1*
O=C1CCCc2c1ccc1c3c(ccc21)C(=O)CCC3 | -0.13
COc1ccc(-c2noc(-c3cccc(OC)c3OC)n2)cc1 | 4.1*
Cc1ccc(-n2cc(-c3cccs3)nc2SCc2n[nH]c(=S)n2Cc2ccccc2)cc1 | 5.8*
CCOc1ccc(C2CC(=O)NC(SCC)=C2C#N)cc1 (stereo unspecified) | 1.9
c1cc(CN2CCN(Cc3ccncc3)CC2)ccn1 | 11
Cn1c(=O)c2c(nc(Sc3ccc(Cl)cc3)n2C)n(C)c1=O | 3.1*
CCCCn1c(C2CC(=O)N(c3ccccc3)C2)nc2ccccc21 (stereo unspecified) | -1.2
O=C1/C(=C/c2cccs2)CCCc2ccccc21 | 0.41
CNC(=O)c1c(NC(=O)c2ccco2)sc2c1CCC(C(C)(C)C)C2 (stereo unspecified) | 0.51
CCCN1C(=O)C(O)(CC(=O)c2cc(OC)ccc2OC)c2cc(Br)ccc21 (stereo unspecified) | -0.9
CCCc1c(C)nc2ccc(OC)cc2c1SCCC(=O)O | 3.5*
O=C(Nc1nc2ccccc2c(=O)s1)c1ccco1 | -0.49
CCOC(=O)C(Sc1ncnc2sc3c(c12)CCCC3)C(C)=O (stereo unspecified) | -1.6
COc1ccc(S(=O)(=O)Nc2ccc3c(c2)CS(=O)(=O)C3)cc1 | -0.04
COc1cccc(CNc2ncc(-c3ccc(Br)cc3)n2C)c1 | 1.1
Cc1ccc(C(Nc2cccc(C)n2)c2ccc3cccnc3c2O)cc1 (stereo unspecified) | 17*
C=CCN1C(=O)/C(=C\c2ccccc2Cl)N=C1c1ccccc1 | -0.82
CCOc1ccc2noc3c2c1C(=O)c1ccccc1-3 | -0.35
Nc1ccc(-c2nc3cc4ccccc4cc3[nH]2)cc1 | 4*
CN(C)/C=C(\C(=S)c1ccccc1)c1ccccc1 | -0.79
N[C@@H](Cc1ccc(O)c(O)c1)C(=O)O | 5
Oc1ccccc1-c1ccnc2cc(-c3ccccc3)nn12 | 4.4*
COc1ccc(OC)c(Nc2nc(-c3ccncc3)cs2)c1 | 1.7
O=C(c1ccncc1)N(c1ccc2oc(=O)sc2c1)S(=O)(=O)c1cccc2cccnc12 | 3.7*
O=C(O)c1ccccc1-c1c2ccc3cc(O)ccc3c2oc2c1ccc1cc(=O)ccc12 | 4.3*
CC1=CS(=O)(=O)c2ccc(Cl)cc21 | 4.3*
CCN(CC)CCOc1c(Br)ccc2c1sc1nc3n(c(=O)c12)CCC3 | 4.1*
CCOC(=O)NNC(=S)Nc1ccccc1C(F)(F)F | -0.23
CCCCCCCC1CCC/C1=N/OC(=O)c1ccc([N+](=O)[O-])cc1 (stereo unspecified) | 1.6
